Source: PubChem
Compounds with a hit are over-represented: about 27% of the library has one in this group of screens.
CYP2C19 activ: increases human CYP2C19 enzyme activity. P33261. recombinant CYP2C19, luciferin-H EGE luminescence; stronger effect = higher value; 0 = fully inhibited enzyme, 1 = untreated enzyme. activation factor at 5 µM. 96,000 tested, under 10 active;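 active = activation factor of at least 2 at 5 µM in the primary screen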
Target sequence (P33261 whole entry, looked up): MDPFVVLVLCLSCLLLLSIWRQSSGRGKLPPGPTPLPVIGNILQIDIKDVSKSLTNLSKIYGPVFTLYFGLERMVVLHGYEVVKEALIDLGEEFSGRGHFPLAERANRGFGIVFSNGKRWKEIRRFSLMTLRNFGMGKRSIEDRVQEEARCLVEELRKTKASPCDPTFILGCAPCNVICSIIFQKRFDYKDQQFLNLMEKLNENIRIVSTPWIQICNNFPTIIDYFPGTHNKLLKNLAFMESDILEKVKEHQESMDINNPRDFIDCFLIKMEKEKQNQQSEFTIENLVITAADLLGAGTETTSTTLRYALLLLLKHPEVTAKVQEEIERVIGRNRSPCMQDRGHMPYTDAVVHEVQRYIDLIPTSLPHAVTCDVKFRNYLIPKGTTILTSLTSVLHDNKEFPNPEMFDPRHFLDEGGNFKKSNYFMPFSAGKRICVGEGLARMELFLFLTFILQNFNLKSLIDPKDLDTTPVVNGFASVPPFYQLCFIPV
Cav32 inh: human Cav3.2 channel inhibition, primary screen | 4% of 100,000 active | B-score at 10 µM | Cav3.2-expressing cells, Fluo-4 calcium fluorescence FDSS; stronger effect = lower value;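 active = single-dose well whose peak fluorescence ratio is a statistical outlier from its plate by either plate-standardised score or position-corrected B-score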
CYP2C9 inh: blocks human cytochrome P450 2C9 | CYP2C9 Supersomes, luciferin-H conversion, luminescence | inhibition, % at 5 µM | 20% of 96,000 active | AID 777;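 active = blocking of liver enzyme CYP2C9 beyond about 50% at 5 µM, limit read from the data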
CYP2C9 activ: CYP2C9 (human) activation | recombinant CYP2C9, luciferin-H conversion, luminescence; stronger effect = higher value; factor 1 = untreated enzyme, 0 = blocked | 1.4% of 96,000 active | activation factor at 5 µM | AID 1024 | P11712;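 active = activation factor of 2 or more for CYP2C9 at a 5 µM dose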
CYP2C19 inhib: blocks human cytochrome P450 2C19. P33261. CYP2C19 Supersomes, luciferin-H EGE luminescence, 30 min. inhibition, % at 5 µM. 21% of 96,000 active. AID 778;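 active = CYP2C19 inhibition above a set limit at 5 µM in the primary screen, cut at about 50% in these data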
Large screens that a line does not name were inactive.

CCOCCCn1c(SCC(=O)NC(C)(C)C)nc2ccccc2c1=O	none
COc1ccc(-c2c(-c3ccsc3)oc3ccc(N4CCOCC4)cc23)cc1	none (no result: CYP2C19 activ, CYP2C9 inh, CYP2C9 activ, CYP2C19 inhib)
COC(=O)c1ccc(Sc2ccc(C)cc2)c(N)c1	none
Cc1ccccc1NC(=S)NCCc1ccccn1	none
Cc1csc(NC(=O)c2c(O)c3c(n(CC(C)C)c2=O)CCCC3)n1	CYP2C9 inh 51
O=C(COC(=O)C1CC1)Nc1ccc(OC(F)F)cc1	CYP2C19 inhib 77.1
COCCN1C(=O)N[C@@H](c2cccc(F)c2)C(C(=O)OC)=C1C	none (no result: CYP2C19 activ, CYP2C9 inh, CYP2C9 activ, CYP2C19 inhib)
O=c1[nH]c2cc3c(cc2cc1CN(CC1CCCO1)S(=O)(=O)c1ccccc1)OCCO3 (stereo unspecified)	none
Cc1ccc(-n2ncc3c(=O)n(Cc4ccccn4)cnc32)cc1C	none
Nc1ncnc2nc(SCC(=O)N3CCN(c4ccccc4)CC3)[nH]c12	none
COc1ccc(C(=O)Nc2ccc(N3CCOCC3)cc2)cc1OC	CYP2C19 inhib 58.5
CCc1cc(-c2n[nH]c(=S)n2-c2cccc(C)c2)cs1	CYP2C19 inhib 63 (no result: Cav32 inh)
O=C(c1ccco1)N1CCC(c2nc(-c3ccc(F)cc3)no2)CC1	none
Cn1c(=O)oc2cc(S(=O)(=O)Nc3cccc4c3CCCC4)ccc21	CYP2C9 activ 2.4, CYP2C19 inhib 66
COC(=O)C1C2C=CC(C3CC23)C1C(=O)OCC(=O)c1ccccc1 (stereo unspecified)	CYP2C9 inh 57, CYP2C19 inhib 95
Cc1ccc(-c2nc(CS(=O)(=O)CC(=O)N3CCc4ccccc4C3)c(C)o2)cc1	Cav32 inh -9, CYP2C9 inh 72
CCCCN(C(=O)NC(=O)C1=C(N2CCOCC2)/C(=C/c2ccccc2)CC1)S(C)(=O)=O	CYP2C9 inh 78, CYP2C19 inhib 79 (no result: Cav32 inh)
CC1=C(C(=O)OC(C)(C)C)C(c2ccco2)C(C#N)=C(N)O1 (stereo unspecified)	CYP2C9 inh 52.1, CYP2C19 inhib 93.4
Cc1ccc(-c2n[nH]c(=S)n2/N=C/C=C/c2ccccc2[N+](=O)[O-])cc1	CYP2C9 inh 58
O=C(CNc1cccc(Cl)c1)c1ccc(Cl)cc1	CYP2C19 inhib 86
Cc1ccc(S(=O)(=O)N2CCCC(NC(=O)N3CCN(c4ccccc4)CC3)C2)cc1 (stereo unspecified)	Cav32 inh -4.4, CYP2C19 inhib 74
COC(=O)[C@@]1(Cc2ccc(OC)cc2)[C@H]2c3cc(C(=O)N(C)C)n(CCSCCO)c3C[C@H]2CN1C(=O)c1ccccc1	none (no result: CYP2C19 activ, CYP2C9 inh, CYP2C9 activ, CYP2C19 inhib)
CC(=O)c1cc(OC(=O)c2ccncc2)ccc1OC(=O)c1ccncc1	CYP2C9 inh 65, CYP2C19 inhib 90
CC12CCC(=O)N1c1c(sc3nc(N4CCOCC4)c4c(c13)CCCC4)C(=O)N2 (stereo unspecified)	CYP2C9 inh 68
CCOC(=O)c1c(-c2ccc(C)o2)csc1NC(=S)NC(=O)c1ccccc1Br	CYP2C9 inh 71
O=c1c2nnn(Cc3ccccc3)c2ncn1-c1ccccc1	none
Cc1cc2nc(SCCN3CCCC3)[nH]c2cc1C	none
Cc1cc(C)c(S(C)(=O)=O)c(Oc2cccc(Cl)c2)n1	none (no result: Cav32 inh)
CCc1ccccc1NC1=NCC(=O)N1C1CCCCC1	CYP2C9 inh 53, CYP2C19 inhib 56
CCOC(=O)N1CCN(C(=O)c2oc3ccc(S(=O)(=O)N4CC(C)CC(C)C4)cc3c2C)CC1 (stereo unspecified)	CYP2C9 inh 51, CYP2C19 inhib 61
Nc1nc(SCC(=O)Nc2cc(-c3ccccc3)nn2-c2ccccc2)n[nH]1	CYP2C9 inh 60, CYP2C19 inhib 94
O=C(C1CCN(c2nnc(-n3cccc3)s2)CC1)N1CCN(c2cccc(C(F)(F)F)c2)CC1	CYP2C9 inh 55, CYP2C19 inhib 52
COc1ccc(-c2noc3c2-c2nc(-c4ccccc4Cl)sc2CC3)cc1	none (no result: CYP2C19 activ, CYP2C9 inh, CYP2C9 activ, CYP2C19 inhib)
CC1(OC(=O)CCc2ccccc2)C(=O)C=C2C=C(C3CC3)OC=C2C1=O (stereo unspecified)	none (no result: CYP2C19 activ, CYP2C9 inh, CYP2C9 activ, CYP2C19 inhib)
O=C(NCC1CC1)c1cc(-c2ccccc2)nn1CC1CC(c2cccc([N+](=O)[O-])c2)=NO1 (stereo unspecified)	none (no result: CYP2C19 activ, CYP2C9 inh, CYP2C9 activ, CYP2C19 inhib)
COc1ccccc1CN(C)C(=O)C1COc2ccccc2O1 (stereo unspecified)	CYP2C19 inhib 98.5
COc1ccccc1C(=O)NCCNC(=O)c1ccco1	none (no result: CYP2C19 activ, CYP2C9 inh, CYP2C9 activ, CYP2C19 inhib)
Cc1cc(=O)n2nc(N3CCCC(C(=O)N4CCc5ccccc54)C3)sc2n1 (stereo unspecified)	CYP2C9 inh 57.9
CC(C(=O)NC1CCCCCC1)N(c1ccccc1)S(C)(=O)=O (stereo unspecified)	none
CCN1C(=O)C(C(=O)Nc2ccc(OC)cc2)C2CC1(C)Oc1ccccc12 (stereo unspecified)	CYP2C9 inh 54
